# The OligoGym collection
# Target: RIT1
# Assay: pooled miR-30 sensor sort-seq; sequence = guide strand
# Conditions: shRNA
# Note: reference of the scale not given here.
row,Sequence,sensor-assay potency score (higher = more potent)
1,TCGGACTCGATAAATAAGCTGT,-0.314
2,TAAGCTGTTTAAACTCACGAAC,-0.618
3,TTGAGGTCTGACTTGTTTCCCA,-0.117
4,TAGCCTCTTCCATACACTGTTT,-0.898
5,TAGCTGTTTGAGGTCTGACTTG,-0.94
6,TTAGCCTCTTCCATACACTGTT,-0.476
7,TAAACTCTGCCTGTCCAGCTGT,0.108
8,TTCTTTCCTACGTATCTCCCGT,-0.212

# Target: RNASE11
# Assay: as above
# Conditions: shRNA
row,Sequence,sensor-assay potency score (higher = more potent)
1,TTCTGTACAAACTTGCAGCTGG,0.788
2,TTGTGCTTTCTGATGCTTCTGC,0.534
3,TTCGTCTGTAAATTCTTCTTTA,-0.406
4,TTATCTTCATTGTGCTTTCTGA,-0.608
5,TTGGATTTTTCACTCCTCCAGT,-0.449
6,TATTGCATCTCTTCGTCTGTAA,0.018
7,TTCTCTAATGAGGTAACACTAT,-1.05
8,TGATGCTTCTGCAAGAACCAGG,-0.377
9,TCTTTAATTATCTTCATTGTGC,-0.382
10,TAATGAGGTAACACTATGGTAT,-0.534
11,TTTAGTAAGACCCTAGTCCTAA,-0.427
12,TTTAACTAACAGGATCGGGTTC,-0.116
